Test results published in PubChem BioAssay (NCI).
This is part of a sample that, as a whole, favours compounds with a hit. Of some 83,000 tested, about 20% had one in any assay.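 Results are percent growth after 48 hours of single-concentration exposure. 100 means growth as in untreated cells, lower positive values show inhibition; negative values down to -100 show cell death.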 A number with no mark means an inactive call. The source made the active and inactive calls. How the source made its calls: active means growth percent below 10; inactive means the rest.

Key:
Assay in all cases: NCI-60 one-dose screen, 48 h (100 = growth as untreated, 0 = no growth, -100 = all killed)
Conditions in all cases: 10 µM unless noted
NCI-H23 lung = system: NCI-H23 lung
NCI-H226 lung = system: NCI-H226 lung
NCI-H322M lung = system: NCI-H322M lung
HOP-62 NSCLC = system: HOP-62 NSCLC
NCI-H460 lung = system: NCI-H460 lung
HOP-92 NSCLC = system: HOP-92 NSCLC
NCI-H522 lung = system: NCI-H522 lung
A549/ATCC NSCLC = system: A549/ATCC NSCLC
786-0 renal = system: 786-0 renal
COLO 205 colon = system: COLO 205 colon
DU-145 prostate = system: DU-145 prostate
K-562 leukemia = system: K-562 leukemia
MALME-3M melanoma = system: MALME-3M melanoma
MDA-MB-231 breast = system: MDA-MB-231 breast
RXF 393 renal = system: RXF 393 renal
SF-268 CNS = system: SF-268 CNS
SF-295 CNS = system: SF-295 CNS
SF-539 CNS = system: SF-539 CNS
UACC-257 melanoma = system: UACC-257 melanoma
M14 melanoma = system: M14 melanoma

| Structure (SMILES) | growth (NCI-H23 lung) [%] | growth (NCI-H226 lung) | growth (NCI-H322M lung) | growth (HOP-62 NSCLC) | growth (NCI-H460 lung) | growth (HOP-92 NSCLC) | growth (NCI-H522 lung) | growth (A549/ATCC NSCLC) | growth (786-0 renal) | growth (COLO 205 colon) | growth (DU-145 prostate) | growth (K-562 leukemia) | growth (MALME-3M melanoma) | growth (MDA-MB-231 breast) | growth (RXF 393 renal) | growth (SF-268 CNS) | growth (SF-295 CNS) | growth (SF-539 CNS) | growth (UACC-257 melanoma) | growth (M14 melanoma) |
| --- | --- | --- | --- | --- | --- | --- | --- | --- | --- | --- | --- | --- | --- | --- | --- | --- | --- | --- | --- | --- |
| CCOC(=O)c1cc(C(=O)c2ccc(OC)c(OC)c2)n2ccc(-c3ccccn3)cc12 | 78 | 49.9% | 58.7% | 53.1% | 17.9% | 41.6% | -3.85% (active) | 47.5% | 101% | 65.5% | 65.1% | 107% | 49.6% | 58.1% | 63.9% | 25.3% | 69.1% | 29.6% | 76.3% | 101% |
| CCCCCN(CCCCC)CCCCCCCCN1CCCc2ccccc21 | 76 | 97.6% | 89.9% | 109% | 96% | 88% | 34.6% | 95.8% | 96.6% | 88.5% | 101% | 7.49% (active) | 99.2% | 90.9% | 115% | 86.9% | 80.1% | 107% | 95.2% | 89.8% |
| CC1=CC[C@@H]2C(C)(C)[C@@H](O)CC[C@@]2(C)[C@@H]1COc1ccc2ccc(=O)oc2c1 | 74.7 | 38.2% | 91.1% | 67.2% | 88.6% | 51.3% | 25.9% | 43% | 92.9% | 55.3% | 68.9% | 36% | 72.3% | 78.7% | 65% | 66.1% | 46.5% | 85.6% | 102% | 76.9% |
| CC(=O)Nc1ccc2nc3ccc(NC(C)=O)cc3[n+](-c3ccccc3)c2c1 | 104 | 127% | 109% | 103% | 108% | 136% | 88% | 106% | 102% | 109% | 117% | 57.1% | 115% | 66.3% | 101% | 97.5% | 121% | 89.3% | 94.5% | 107% |
| O=[N+]([O-])c1cc(CCl)ccc1OCCBr | 102 | 94.8% | 104% | 105% | 101% | 98.6% | 96.1% | 104% | 103% | 107% | 95.7% | 115% | 107% | 108% | 110% | 101% | 99.7% | 97.9% | 105% | 98.3% |
| CC(C)(C)c1cc(C(=O)N2CCC(C(=O)NCCN)CC2)cc(C(C)(C)C)c1 | 104 | 81.3% | 93.6% | 97.5% | 100% | 85.1% | 66% | 81% | 106% | 98.9% | 116% | 103% | 95% | 90.9% | 98.5% | 97.8% | 101% | 98.4% | 81% | 113% |
| CCOC(=O)c1cc(C#N)n2ncc3ccccc3c12 | 94.1 | 91.2% | 102% | 90.8% | 101% | 80.7% | 93.3% | 100% | 95.7% | 118% | 109% | 95.1% | 102% | 98.6% | 102% | 101% | 103% | 89% | -53.6% (active) | 93.2% |
| C=CCCCCOc1ccccc1-c1cnc(OCCCCC=C)n1C | 76 | 92.2% | 72% | 77.2% | 55.6% | 75.2% | 12.6% | 50.3% | 107% | 46% | 92.6% | 30.5% | 62.8% | 66.5% | 90.5% | 79.6% | 70.1% | 81% | 66.6% | 72.6% |
| Cc1cc(SC#N)ncn1 | 103 | 99% | 103% | 98.2% | 99.5% | 106% | 92.3% | 93.5% | 109% | 115% | 112% | 95.1% | 100% | 93.3% | 105% | 111% | 128% | 103% | 103% | 108% |
| O=C1COCCN1c1ccc(NCc2cn(Cc3ccccc3)c3ccccc23)cc1 | 93.7 | -40.1% (active) | 86.1% | 90.7% | 31.9% | 69.5% | 94.1% | 81.4% | 95.3% | 28.8% | 102% | 57.3% | 95.9% | 86.7% | 46.8% | 91.9% | 61.7% | 91.8% | 75.4% | 90.2% |
| COc1ncc(-c2ccc3nccc(C#CCCCCC(=O)NO)c3c2)cc1NS(=O)(=O)c1ccc(F)cc1F | 29.6 | 9.85% (active) | 7.5% (active) | 4.48% (active) | 6.53% (active) | -27.7% (active) | -21.7% (active) | -12.7% (active) | -14.5% (active) | -44.5% (active) | 12.4% | 17.3% | -40.5% (active) | -11.8% (active) | -56.6% (active) | -11.6% (active) | -9.35% (active) | -45.7% (active) | -16.4% (active) | -48.7% (active) |
| O=C1NC(=O)C(Cc2ccc(OCc3ccc(-c4cc(F)c(F)c(F)c4)cc3)cc2)S1 (stereo not given) | 80.9 | 82.5% | 92.4% | 91.7% | 92% | 98.2% | 49.5% | 73.2% | 95.5% | 97.6% | 95.1% | 65% | 93% | 76.7% | 102% | 78.5% | 85.7% | 85% | 90.7% | 94.8% |
| COc1ccc(-c2nc3ccccn3c2/C=C/C(=O)c2cc(OC)c(OC)c(OC)c2)cc1OC | 16.3 | 23.3% | 51.3% | 28.5% | 0.623% (active) | -22.5% (active) | -5.63% (active) | 20.7% | 24.7% | 17.9% | 12.7% | 14.6% | 45.9% | 21.4% | 27.8% | 26.2% | 4.4% (active) | -25.1% (active) | 52.8% | 13.4% |
| Cc1cc(C)c(O)c(CNCCCCCCNCc2cc(C)cc(C)c2O)c1 | 56 | 81.6% | -12.6% (active) | 17.6% | -62.6% (active) | 12.1% | -13% (active) | 32% | 54.5% | -72.8% (active) | 7.45% (active) | -63% (active) | -81.9% (active) | -44% (active) | -2.77% (active) | 23.9% | -83.6% (active) | -85.3% (active) | -80.6% (active) | -79.9% (active) |
| CC1=C/C(=C(\c2cc(C)c(O)c(C(=O)O)c2)c2c(Cl)cccc2Cl)C=C(C(=O)O)C1=O | 98.8 | 96.7% | 97.7% | 97% | 104% | 92.9% | 97.8% | 100% | 102% | 110% | 118% | 114% | 88.3% | 99.9% | 120% | 104% | 100% | 100% | 106% | 97.4% |
| CCOc1cccc2c(NC(C)CCCN(CC)CC)c(C)cnc12 (stereo not given) | 110 | 103% | 91.8% | 98.9% | 110% | 97% | 94.7% | 91.4% | 103% | 77.1% | 110% | 101% | 116% | 78.7% | 102% | 87.6% | 109% | 102% | 108% | 104% |
| CC(C)[N+](C)(C)CC(O)COc1cccc2ccccc12 (stereo not given) | 95.5 | 107% | 112% | 106% | 109% | 81.4% | 114% | 101% | 121% | 104% | 106% | 106% | 103% | 103% | 115% | 94% | 104% | 96% | 90.4% | 107% |
| CCN(CC)c1cc(N)c(Cc2c(N)cc(N(CC)CC)cc2Cl)c(Cl)c1 | 11.1 | 45.6% | 96.9% | 51.8% | 35% | 26.1% | -3.79% (active) | 47% | 74.3% | 21.4% | 67.4% | 19.2% | 44.6% | 48.5% | 63.7% | 36.6% | 31.8% | 44.2% | 12.4% | 52.5% |
| Cc1nc(Cl)cc(N(c2cc(Cl)nc(C)n2)c2ncc(C(=O)Nc3c(C)cccc3Cl)s2)n1 | 78.2 | 59.3% | 52.2% | 39.4% | 59.5% | -33.5% (active) | 53.7% | 50.5% | 40.1% | 67.7% | 76.5% | 6.72% (active) | 62.5% | 24% | 3.03% (active) | 47% | 50.4% | 38.9% | 79.6% | 79.6% |
